Hit rate of the full screen: of about 16,000 compounds, about 250 (1.6%) were called active. The sample holds actives, similar compounds and a random draw of the others, so the mix is not that of the screen.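 The calls were made as follows: active = inhibition above the average over every tested compound plus 3 SD (cut at about 40% in these data); inactive = the rest.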
What follows are compounds tested on Hepatitis C virus NS3 helicase (assay: HCV NS3 helicase inhibitors, primary screen, biochemical, fluorescence polarization, ChemBridge library (AID 687043)). Settings: NS3h Cy5-dT15 DNA binding, at 100 µM, hits give high values.
Cc1ccc(N2NC(=O)/C(=C/c3ccc4c(c3)OCO4)C2=O)cc1Cl was tested, and the inhibition was 5.8% (inactive).
For Cc1ccc([N+](=O)[O-])cc1NC(=O)C1CC1(c1ccccc1)c1ccccc1 (configuration not stated), the inhibition was 1.8% (inactive).
With O=C(NNC(=O)c1ccc(-c2ccccc2)cc1)Nc1ccccc1 the inhibition was 6.7% (inactive).
With COc1ccc(C(=O)Oc2ccc3oc(=O)cc(C)c3c2)cc1OC the inhibition was 48.9% (active).
For COc1ccc(Nc2nc(-c3ccccc3)c3cc(C)ccc3n2)cc1, the inhibition was 6.7% (inactive).
In the case of Cc1nnc(Nc2ccc3c(c2)nc(C)n3Cc2ccccc2)c2ccccc12, the inhibition is reported as 2.2% (inactive).
Cc1cccc(-c2cc(NC(=O)COc3ccc(Cl)cc3Cl)n[nH]2)c1 was tested, and the inhibition was -2.4% (inactive).
In the case of CCOc1ccc(C2=C/C(=C/c3ccc(OC)c(OC)c3)C(=O)O2)cc1, the inhibition is reported as -0.3% (inactive).
In the case of COC(=O)C(NC(=O)c1ccccc1)C12CC3CC(CC(C3)C1)C2 (configuration not stated), the inhibition is reported as 7.5% (inactive).
With Cc1ccc(COc2ccc3oc(C)c(C(=O)O)c3c2)cc1 the inhibition was 5.2% (inactive).
In the case of O=c1cccc(-c2ccc(Br)cc2)o1, the inhibition is reported as 0.7% (inactive).
O=C1NC(=Nc2ccc(F)cc2)S/C1=C\c1cccs1 was tested, and the inhibition was 12.6% (inactive).
O=C(O)COc1ccc2c(=O)c(Oc3ccccc3Br)coc2c1 was tested, and the inhibition was 4.5% (inactive).
N#Cc1c(N)nc2sc(C(=O)Nc3ccccc3)c(N)c2c1-c1ccco1 was tested, and the inhibition was 65.7% (active).
With O=C(Nc1c(F)cc(F)cc1Br)c1cc2n(n1)C(C(F)(F)F)CC(c1cccs1)N2 (configuration not stated) the inhibition was 11.4% (inactive).
For Cc1c(C=O)c(=O)oc2c3c4c(cc12)CCCN4CCC3, the inhibition was 1.3% (inactive).
With CC(C)(C)c1ccc(C2C(C(=O)c3ccco3)=C(O)C(=O)N2c2ncc(S(=O)(=O)c3ccc([N+](=O)[O-])cc3)s2)cc1 (configuration not stated) the inhibition was 9.7% (inactive).
COc1ccc(C2=N/C(=C/c3ccccc3OC)C(=O)N2c2ccccc2)cc1 was tested, and the inhibition was 8.2% (inactive).
For O=C1CS/C(=N/N=C\c2ccc([N+](=O)[O-])cc2)N1c1ccc(O)cc1, the inhibition was 9.1% (inactive).
For COc1ccc(/C=C2\C(=O)NC(=S)N(c3ccc(Br)cc3)C2=O)cc1, the inhibition was 5.9% (inactive).
Cc1ccnc(SC2CC(=O)N(c3ccccc3)C2=O)n1 (configuration not stated) was tested, and the inhibition was 1.2% (inactive).
For O=c1oc(-c2ccco2)nc2ccc(Cl)cc12, the inhibition was -3.4% (inactive).
O=c1oc2ccc3ccccc3c2cc1-c1ccc(I)cc1 was tested, and the inhibition was 4.2% (inactive).
Cc1cc(=O)oc2ccc(OCC(=O)O)cc12 was tested, and the inhibition was -3.9% (inactive).
For CSc1nsc(SC)c1NC(=O)OCC1([N+](=O)[O-])COC(C)(C)OC1, the inhibition was 3.2% (inactive).
For CCCCNC(=O)C(=O)NCCCOC(C)C, the inhibition was 4.2% (inactive).
For CC(C)n1c(O)c(C2=c3ccccc3=NC2=O)sc1=S, the inhibition was 6.8% (inactive).
CCc1ccc2oc(-c3ccc(NC(=O)c4ccccc4[N+](=O)[O-])cc3)nc2c1 was tested, and the inhibition was 17.7% (inactive).
In the case of COc1cccc(C2C(C(=O)Nc3ccccc3)=C(C)N=c3s/c(=C\c4ccncc4)c(=O)n32)c1 (configuration not stated), the inhibition is reported as 2.2% (inactive).
For CCOc1ccc(/C=C2/Sc3ccccc3C2=O)cc1OCC, the inhibition was 6.1% (inactive).
COc1ccc(N2C(=O)C=CC2=O)c([N+](=O)[O-])c1 was tested, and the inhibition was 97.8% (active).
In the case of CCN(CC)c1ccc(NC(=O)/C(=C\c2ccccc2)NC(C)=O)cc1, the inhibition is reported as 56.6% (active).
With CC1=C(C(=O)OCC2CCCO2)C(c2cccc(C(F)(F)F)c2)C2=C(CCCC2=O)N1 (configuration not stated) the inhibition was -1.6% (inactive).
Cn1c(=O)c2c(nc(Sc3ncn[nH]3)n2C)n(C)c1=O was tested, and the inhibition was -6.5% (inactive).
CC(=O)C1=C(C)NC(C)=C(C(C)=O)C1c1cn(-c2ccccc2)nc1-c1cccs1 was tested, and the inhibition was 15.6% (inactive).
O=C(NCCc1c[nH]c2ccccc12)c1cccs1 was tested, and the inhibition was 8.2% (inactive).
With O=C1NC(=O)C(=Cc2cc([N+](=O)[O-])cc(Br)c2O)C(=O)N1 the inhibition was 48.9% (active).
In the case of O=S(=O)(Nc1ccc(O)c(-c2c(O)ccc3ccccc23)c1)c1cc(Cl)ccc1Cl, the inhibition is reported as 4.2% (inactive).
In the case of COc1ccc(S(=O)(=O)NCCC(C)C)cc1, the inhibition is reported as 4.2% (inactive).
CCOc1cc(/C=C2\C=C(c3ccc(C)cc3)OC2=O)ccc1OC(C)=O was tested, and the inhibition was -4.9% (inactive).
For COc1cc(/C=C2/C(=O)NC(=O)N(c3ccc(C)cc3)C2=O)ccc1OCCOc1ccc([N+](=O)[O-])cc1, the inhibition was 20.3% (inactive).
With CC(=O)Oc1ccccc1-c1nc2s/c(=C/c3ccco3)c(=O)n2n1 the inhibition was 6.7% (inactive).
For Cc1nc2c([N+](=O)[O-])cc(Br)cc2c(=O)[nH]1, the inhibition was -12.6% (inactive).
In the case of O=C(/C=C/c1cc(Br)cs1)Nc1cccc(C(F)(F)F)c1, the inhibition is reported as 14.4% (inactive).
In the case of Cc1cc(C)n(C(=O)COc2cccc3ccccc23)n1, the inhibition is reported as 7.8% (inactive).
In the case of CCOC(=O)c1ccc(NC(=O)CN(c2cccc([N+](=O)[O-])c2)S(=O)(=O)c2ccccc2)cc1, the inhibition is reported as 24.9% (inactive).
O=C(Nc1nccs1)c1ccc(NC(=O)C2CCCCC2)cc1 was tested, and the inhibition was 12.5% (inactive).
Cc1cc(C)cc(N2C(=O)NC(=O)/C(=C\c3ccc(F)cc3)C2=O)c1 was tested, and the inhibition was 21.8% (inactive).
In the case of O=C1C2C3C=CC(C3)C2C(=O)N1/N=C\c1ccc(-c2ccccc2[N+](=O)[O-])o1 (configuration not stated), the inhibition is reported as 10.6% (inactive).
In the case of O=C(NCc1ccccc1)C1CC(=O)N(c2ccc(Cl)cc2)C1 (configuration not stated), the inhibition is reported as 2.8% (inactive).
For Cc1ccc(CCC(=O)Nc2ncc(Cc3ccc(F)cc3)s2)o1, the inhibition was -10.4% (inactive).
With CCC(=O)/C=C1\Sc2ccccc2N1CC the inhibition was -1.3% (inactive).
In the case of O=C(CC(Nc1ccc2ncccc2c1)c1ccc(F)cc1)c1ccccc1 (configuration not stated), the inhibition is reported as 3.6% (inactive).
For O=C(NCCCc1ccccc1)C1(c2ccccc2)CCCC1, the inhibition was 27% (inactive).
In the case of CCOc1ccccc1NC(=O)CN(c1ccc(OC)cc1)S(=O)(=O)c1ccc(C)cc1, the inhibition is reported as 13.8% (inactive).
With COc1ccc(CC(=O)Nc2cc(NC(=O)Cc3ccc(OC)cc3)cc(C(=O)NC(C)(C)C)c2)cc1 the inhibition was 8.2% (inactive).
In the case of CCN(CC)c1ccc(C=C2C(=O)N(C)C(=O)N(C)C2=O)c(O)c1, the inhibition is reported as 120% (active).
With Cc1ccc(NC(=O)c2ccc3c(c2)OCCO3)c([N+](=O)[O-])c1 the inhibition was 20.8% (inactive).
With CCN1C(=O)C(=Cc2ccc(O)cc2)C(=O)NC1=S the inhibition was 65.4% (active).
For Cc1cccc(N(CC(=O)O)S(C)(=O)=O)c1, the inhibition was 4.5% (inactive).
In the case of O=C1NC(=Nc2ccc(F)cc2)S/C1=C/c1ccc(Br)cc1, the inhibition is reported as 4.6% (inactive).
For COc1ccc2oc(=O)c(C(N)=O)cc2c1, the inhibition was 2.8% (inactive).
For COc1ccc(N2C(=O)C3C4C=CC(C4=C(C)C)C3C2=O)c([N+](=O)[O-])c1 (configuration not stated), the inhibition was 15.2% (inactive).
Cc1cc(I)ccc1NC(=O)COc1ccc(Br)cc1 was tested, and the inhibition was 8% (inactive).
With CCN(CC)c1ccc(/C=C2\C(=O)NC(=O)N(c3ccc(OC)cc3)C2=O)c(OC)c1 the inhibition was -5.2% (inactive).
In the case of N/C(=N/OC(=O)c1ccccc1F)c1ccc(Br)cc1, the inhibition is reported as -3.4% (inactive).
With Cc1cc(C)n(C(=O)c2cc(F)c(F)cc2Cl)n1 the inhibition was 3.6% (inactive).
For CC(C)Nc1nc(-c2ccc(Cl)cc2)nc2ccccc12, the inhibition was 19.8% (inactive).
With CCOc1ccc(NC(=O)C2=C(C)NC(=S)NC2c2c(OC)ccc3ccccc23)cc1 (configuration not stated) the inhibition was 6.9% (inactive).
CC(=O)Nc1ccc(NC(=S)NC(=O)/C=C/c2ccccc2)cc1 was tested, and the inhibition was -21.9% (inactive).
With CCOC(=O)c1c(-c2ccc(C)cc2C)csc1NC(=S)NC(=O)c1ccccc1 the inhibition was 3.9% (inactive).
With O=c1c(Cl)c(Cl)cnn1Cc1c(Cl)ccc(Cl)c1Cl the inhibition was 5% (inactive).
For COc1ccc(CCNC(=O)C(=O)Nc2ccccc2C)cc1OC, the inhibition was 15.5% (inactive).
For COC(=O)c1cc(C(=O)N(Cc2ccccc2)c2ccccn2)cc([N+](=O)[O-])c1, the inhibition was 8.4% (inactive).
For CCOC(=O)c1c(C)nc2n(/N=C\c3ccc([N+](=O)[O-])cc3)c3ccccc3n12, the inhibition was 6.3% (inactive).
COc1cc(/C=C2/SC(=S)N(C)C2=O)ccc1OC(=O)c1cccs1 was tested, and the inhibition was 2.6% (inactive).
In the case of C=CCN1C(=O)/C(=C\c2cc(Cl)c(O)c(Cl)c2)SC1=S, the inhibition is reported as 21.3% (inactive).
For CCN(CC)c1ccc(/C=C2\C(=O)NC(=O)N(C)C2=O)cc1, the inhibition was 27.7% (inactive).
With CCOC(=O)c1cc2n(n1)C(C(F)(F)F)CC(c1ccco1)N2 (configuration not stated) the inhibition was 1.4% (inactive).
For O=C(COc1ccc(Br)cc1)Nc1cccc2nsnc12, the inhibition was 6% (inactive).
In the case of Cc1cc(/C=C2\C(=O)NC(=O)N(c3ccc4c(c3)OCO4)C2=O)c(C)n1-c1ccc(F)cc1, the inhibition is reported as 14.5% (inactive).
For COC(=O)C1=C(C)NC2=C(C(=O)c3ccccc32)C1c1ccc(OCc2ccc(F)cc2)c(OC)c1 (configuration not stated), the inhibition was -0.7% (inactive).
For COc1cc(C(=S)N2CCOCC2)cc(OC)c1OC(=O)c1ccc(Br)cc1, the inhibition was 15.4% (inactive).
For CCOc1ccc(C2(Cc3ccccc3)C(=O)c3ccccc3C2=O)cc1, the inhibition was 5.5% (inactive).
For COc1ccccc1N1CCN(C(=O)c2cnn3c2NC(c2ccc(Br)cc2)CC3C(F)(F)F)CC1 (configuration not stated), the inhibition was 7.2% (inactive).
O=C1C2ON(c3ccccc3)C(c3ccc(Br)cc3)C2C(=O)N1c1ccccc1C(F)(F)F (configuration not stated) was tested, and the inhibition was 13.4% (inactive).
For C=C(C)COc1ccc2oc(C)c(C(=O)OC)c2c1, the inhibition was 12.1% (inactive).
For CCOC(=O)C1=C(C)N=c2s/c(=C\c3ccc(C)o3)c(=O)n2C1c1cccc(OC)c1 (configuration not stated), the inhibition was 20.2% (inactive).
For O=C(NC(=S)Nc1ccc2oc(-c3ccc(Br)cc3)nc2c1)c1ccco1, the inhibition was 17% (inactive).
With Cc1ccc(C(=O)N/C(=C/c2cccc3ccccc23)C(=O)N2CCCC2)cc1 the inhibition was -0.3% (inactive).
In the case of O=[N+]([O-])c1ccc2c(c1)S(=O)(=O)N=C2Nc1cccnc1, the inhibition is reported as -7.4% (inactive).
For Cc1ccc(N2C(=O)CC(NCc3ccc(F)cc3)C2=O)cc1 (configuration not stated), the inhibition was 5% (inactive).

From PubChem BioAssay AID687043 (Milwaukee Institute for Drug Discovery, 2013)
